TDP1 block: qHTS Assay for Inhibitors of Tyrosyl-DNA Phosphodiesterase (TDP1); Tyrosyl-DNA phosphodiesterase 1 (Homo sapiens), Q9NUW8; recombinant TDP1, AlphaScreen DNA substrate cleavage; Potency, µM (doses to about 130 µM), actives largely listed as inhibitors; 350,000 compounds, 0.28% hits; AID 485290, 2010; also: nearly all actives have a fitted effect of over 40% in size
Target sequence (Q9NUW8 whole entry, looked up): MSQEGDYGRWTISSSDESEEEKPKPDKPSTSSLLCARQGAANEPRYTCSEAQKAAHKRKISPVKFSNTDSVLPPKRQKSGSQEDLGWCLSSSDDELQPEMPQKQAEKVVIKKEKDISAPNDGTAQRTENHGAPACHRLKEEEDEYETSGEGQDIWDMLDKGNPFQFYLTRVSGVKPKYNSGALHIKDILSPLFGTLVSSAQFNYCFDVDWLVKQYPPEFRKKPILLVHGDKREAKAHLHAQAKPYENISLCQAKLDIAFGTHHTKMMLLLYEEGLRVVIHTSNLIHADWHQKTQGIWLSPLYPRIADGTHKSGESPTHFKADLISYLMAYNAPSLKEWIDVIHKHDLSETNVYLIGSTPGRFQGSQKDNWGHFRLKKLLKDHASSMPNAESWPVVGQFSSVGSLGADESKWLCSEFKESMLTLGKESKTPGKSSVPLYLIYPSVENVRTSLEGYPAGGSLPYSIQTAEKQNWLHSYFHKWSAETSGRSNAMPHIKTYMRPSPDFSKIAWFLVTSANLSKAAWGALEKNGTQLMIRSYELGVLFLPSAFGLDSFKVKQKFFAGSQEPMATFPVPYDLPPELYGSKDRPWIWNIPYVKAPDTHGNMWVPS
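Recombinant human Tdp1 (E. coli-expressed, 1 nM final) preincubated with compounds 15 min at room temperature, then 5'-biotin/3'-phosphotyrosine-FITC DNA substrate (15 nM final) added for 5 min. AlphaScreen beads (10 ug/ml final) added 10 min; cleavage lowers signal.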
TDP1 cell CPT: qHTS for Inhibitors of human tyrosyl-DNA phosphodiesterase 1 (TDP1): qHTS in cells in presence of CPT | chicken DT40 Tdp1-/-;hTDP1 cells + 20 nM CPT, ATP luminescence, 48 h | Potency, µM (highest dose often 46.2 µM), most hits filed as inhibitors | 420,000 compounds, 12% hits; also: nearly all actives have a fitted effect of over 55% in size
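Chicken DT40 Tdp1-/- cells stably complemented with human TDP1 were seeded at 400 cells/well in medium containing 20 nM camptothecin, exposed to pin-transferred compounds, and grown at 37 °C for at least 48 hr. Viability was read as ATP luminescence.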
TDP1 cell noCPT: qHTS for Inhibitors of human tyrosyl-DNA phosphodiesterase 1 (TDP1): qHTS in cells in absence of CPT; DT40 Tdp1-/- hTDP1 cells, no CPT, ATP luminescence, 48 h; Potency, µM (series often up to 46.2 µM), hits mostly inhibitors; 420,000 compounds, 15% hits; AID 686978, 2013; also: nearly all actives have a fitted effect of over 55% in size
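No-CPT arm: Tdp1-/-;hTDP1 DT40 cells (400/well) plus compounds, incubated ≥48 hr at 37 °C. Readout CellTiter-Glo luminescence.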
IL1B secr inh: qHTS for Inhibitors of Inflammasome Signaling: IL-1-beta AlphaLISA Primary Screen | THP-1 LPS/ATP IL-1B secretion, AlphaLISA, 16 h; hits give low values | 360,000 compounds, 4.7% hits | activity change, % at 57.5 µM; in the data active = activity change below about -50%; inconclusive = mostly about -30% to -49%
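THP-1 cells pretreated 1 hr with compounds (up to 57.5 uM final), then stimulated with LPS (250 ng/mL final) plus ATP (1.25 mM final); secreted IL-1B measured by AlphaLISA after 16 hr, decreased signal indicating inhibition.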
HepG2 tox: qHTS for Inhibitors of TGF-b: Cytotox Counterscreen; HepG2 CAGA-GFP viability, ATP luminescence, 18 h; AID 588856, 2011; 410,000 compounds, 0.76% hits; Potency, µM (top dose mostly 46.1 µM), usual class: cytotoxic
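HepG2 CAGA-GFP cells (1000/well, DMEM with 1% FBS) received compound, then TGF-beta at 500 pg/mL final, and were incubated 18 hours at 37 degrees C. Viability was read by CellTiter-Glo luminescence. Media-only wells were set as complete cell-killing and DMSO as no toxicity.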
TGFb inhibitor: qHTS for Inhibitors of TGF-b; HepG2 CAGA-GFP TGF-b/SMAD3 reporter, GFP fluorescence, 18 h; TGF-beta stimulated, 500 pg/mL final; Potency, µM (doses to about 46.1 µM), hits mostly inhibitors; 410,000 compounds, 1.2% hits; also: nearly all actives have a fitted effect of over 65% in size
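Per well, imaged GFP fluorescence of HEPG2 CAGA-GFP cells gives the signal; cells get compound, then TGF-beta (500 pg/mL final), 18 h at 37 degrees C; %Activity versus -TGF-beta and +DMSO controls.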
Numbers stand for hits; i = inactive; ? = inconclusive; nt = no result given; [ ] = remark or other dose. Rows were chosen to be rich in hits. Some 19% of all compounds tested hit in one or more screens of this group. Unless noted, calls follow the shape of the dose curve; as a rule, active = well fitted curve in the direction sought with a large enough effect; inconclusive = small, poorly fitted or top-dose-only effect, or another doubt; inactive = no such curve, though single readings can be large; an effect the other way counts as inactive or inconclusive.

SMILES | TDP1 block | TDP1 cell CPT | TDP1 cell noCPT | IL1B secr inh | HepG2 tox | TGFb inhibitor
CN(C)c1ccc2c(c1)OC(N)=C(C#N)C2c1cccc(F)c1 (centres undefined) | i | 0.021µM | 0.021µM | i | i | ?
Cc1ccccc1CC1(C)C(=O)Nc2ccc(S(=O)(=O)NC3CCCCC3)cc21 (centres undefined) | nt | ? | 20.6µM | i | i | ?
CN(C(=O)CCS(=O)(=O)c1cc2c(cc1Cl)NC(=O)CO2)C1CCCCC1 | i | ? | i | i | i | i
O=C1N[C@@H]2[C@H](CCCCC(=O)Oc3ccc([N+](=O)[O-])cc3)SC[C@H]2N1 | i | nt | nt | nt | nt | nt
COc1ccc(C2=NN(c3nc(-c4ccc(CNC(C)=O)cc4)cs3)C(c3ccco3)C2)cc1 (centres undefined) | i | 21µM | 18µM | i | i | i
COC(=O)c1ccc(/C=C/c2ccc3cccc(OC)c3n2)cc1 | i | ? | ? | i | i | ?
C=CCn1c(=NC(=O)CN2C(=O)CCC2=O)sc2cccc(OC)c21 | i | ? | ? | i | i | i
Cc1ccc(S(=O)(=O)N2CC(C)N(C(=O)N3CCOCC3)C2)cc1 (centres undefined) | nt | i | i | i | i | i
O=C(c1[nH]c(C(F)(F)F)nc1-c1ccccc1)N1CCN(c2ccncc2)CC1 | nt | i | i | i | i | i
CCC(=O)NNc1ncnc2c1cnn2-c1ccc(C)c(Cl)c1 | i | i | i | nt | i | i
O=C(CCC1N=C2c3ccccc3N=C(SCC(=O)Nc3ccccc3F)N2C1=O)NCc1ccccc1 (centres undefined) | i[12.3 µM] | ? | ? | nt | i | i
Cc1ccc2[nH]c3c(c2c1)CN(C(=O)CN1CCN(c2cccc(C)c2C)CC1)CC3 | i | 23µM | 21µM | i | i | ?
O=c1[nH]c(SCc2c(F)cccc2Cl)nc2c1CCC2 | i | ? | ? | nt | i | i
COc1ccc(CN(CC(O)COCc2ccccc2)S(=O)(=O)c2ccccc2Br)cc1OC (centres undefined) | i | ? | 16µM | -64 | i | ?
CN(N=O)c1ccc(/C=C/c2ccccc2)cc1 | nt | ? | i | nt | i | i
CC(C)NC(=O)Cn1ccc2cc(S(=O)(=O)N3CCCCCC3)ccc21 | i | ? | ? | nt | i | i
COC(=O)c1c(-c2cccnc2)csc1NC(=O)c1cc(C)on1 | i | ? | 16.4µM | i | i | i
Cc1nc2ccccc2n1CC(=O)NN | i | i | i | i | i | i
COc1ccccc1-c1cc(C(=O)NCc2ccco2)no1 | i | i | i | i | i | i
CO/N=C(\C(=O)N[C@@H]1C(=O)N2C(C(=O)O)=C(CSc3nc(=O)c(O)nn3C)CSC12)c1csc(N)n1 (some centres undefined) | 7.1µM | nt | nt | nt | nt | nt
CCOc1ccc(-c2cc(CCCC(=O)NCCc3ccc(OCC)c(OCC)c3)no2)cc1 | i | ? | ? | nt | i | i
COc1ccc(C(=O)N2CCOC2CNC(=O)C(=O)NCc2ccccn2)cc1 (centres undefined) | nt | i | i | i | i | i
O=C1c2[nH]nc(-c3ccccc3O)c2C(c2ccc(Cl)cc2)N1CCc1ccccc1 (centres undefined) | i | 21µM | 16µM | nt | i | 20µM
COc1cc(NC(=O)CCCc2nnc3n(C)c(=O)c4sccc4n23)cc(OC)c1OC | i | i | i | nt | i | i
CC(=O)c1cccc(NC(=O)CSC(=O)c2ccccc2)c1 | i | i | i | i | i | i
SMILES | TDP1 block | TDP1 cell CPT | TDP1 cell noCPT | IL1B secr inh | HepG2 tox | TGFb inhibitor
CCOC(=O)C1CCCN(C(=O)CCCn2nnnc2CN2CCOCC2)C1 (centres undefined) | nt | i | i | i | i | i
O=C(Nc1cccc(S(=O)(=O)NC2=NCCC2)c1)c1cc(-c2ccccn2)nc2ccccc12 | i | 23µM | 16µM | i | i | i
COc1ccc(CNC(=O)C[C@H]2C(=O)N(CCc3ccccc3)C[C@@H]2Cc2ccccc2)cc1 | nt | 16µM | 22µM | ? | i | i
COc1cc(-c2cccc(Cl)c2)cc2c1OCCN(C(=O)CCn1ccc(C)n1)C2 | nt | i[9.04 µM] | ? | nt | nt | nt
O=C1c2ccccc2C(=O)N1Cc1cnc(N2CCN(c3ccccc3)CC2)s1 | i | 8.2µM | 11.6µM | i | i | i
C=C1C(=O)CC2=C1[C@](Cc1ccc(F)cc1)(C(=O)OC)N(C(=O)c1ccccc1)C2 | nt | 18µM | 21µM | i | nt | nt
COc1ccc(-c2cc(C(F)F)n3ncc(C(=O)Nc4c(C)n(C)n(-c5ccccc5)c4=O)c3n2)cc1 | i | ? | 12µM | i | i | i
CSCC(=O)N1CCCC(CNC(=O)c2ccc(-c3ccccc3)cc2)C1 (centres undefined) | i | 23µM | 23µM | i | i | ?
CC1(C)CC(NC(=O)c2ccc(Cl)c(S(=O)(=O)N(Cc3ccccc3)c3ccccc3)c2)CC(C)(C)N1 | nt | ? | ? | -110 | 18µM | ?
COCCCNc1oc(-c2ccc(COc3ccccc3C)o2)nc1C#N | i | ? | ? | nt | i | i
CO[C@H]1C[C@@H]2CC[C@@H](C)[C@@](O)(O2)C(=O)C(=O)N2CCCC[C@H]2C(=O)O[C@H](C(C)C[C@H]2CC[C@@H](O)[C@H](OC)C2)CC(=O)[C@H](C)/C=C(\C)[C@@H](O)[C@@H](OC)C(=O)[C@H](C)C[C@H](C)/C=C/C=C/C=C/1C (some centres undefined) | i | 0.0079µM | ? | nt | nt | nt
CC(=O)N(C1=C(N)C(=O)c2ccccc2C1=O)C(C)C | i | ? | ? | i | i | i
CNC(=O)/C=C1\NC(C)(C)Cc2c1ccc1ccccc21 | i | 20.6µM | 20.6µM | -67.2 | i | i
Cc1ccc(-n2c(C)c([N+](=O)[O-])c3ccc(O)c(CN(C)C)c32)cc1 | i | ? | ? | ? | i | i
CCc1ccc(-c2[nH]nc3nc(-c4ccc(OC)cc4)cc(C(=O)NCCCOC)c23)cc1 | i | i | i | nt | i | i
Cc1c(C(=O)Nc2ccc(F)cc2)oc2ccc(S(=O)(=O)N3CCC4(CC3)OCCO4)cc12 | i | 15.8µM | 22.4µM | i | i | i
Cc1cccc(C(=O)N[C@H](C(=O)Nc2nc3ccccc3[nH]2)C(C)C)c1 | i | 3.26µM | 3.66µM | i | i | ?
COc1ccc2c(c1)O[C@@H](c1ccc3c(c1)OCO3)[C@H](OC(=O)NS(=O)(=O)c1ccc(F)cc1)C2=O | i | nt | nt | nt | nt | nt
CCOCCCNC(=O)C(c1ccccc1)N(Cc1cccs1)C(=O)c1ccc(NC(C)=O)cc1 (centres undefined) | i | ? | 16µM | nt | i | ?

Screens as filed in PubChem.
